# Screening data from PubChem.
# ELG1 genotox: qHTS screen for small molecules that induce genotoxicity in human embryonic kidney (HEK293T) cells expressing luciferase-tagged ELG1; HEK293T ELG1-luciferase reporter, luminescence, 16 h; Potency, µM (doses to about 46 µM), for the others: at the top dose activity change, positive = activation, actives largely listed as activators; 330,000 tested, 1.3% active; AID 504466, 2011; further: % of control where 0% means no effect; nearly all actives have a fitted effect of over 60% in size
#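 Genotoxicity was scored as increased ELG1-luciferase reporter signal, measured by ONE-Glo luminescence (30 min, room temperature). Compound or vehicle exposure of the HEK293T reporter cells lasted 16 hr at 37°C.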
# SMN2 splice enh: qHTS Assay for Enhancers of SMN2 Splice Variant Expression. HEK293 SMN2-luciferase splicing reporter, luminescence, 30-36 h. Potency, µM (doses to about 46.1 µM), for inactives: top-dose activity change, positive = activation, hits mostly activators. 210,000 tested, 2.8% active; further: % of control where 0% means no effect; nearly all actives have a fitted effect of over 55% in size
#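 HEK293 cells carry an SMN2 […]–luciferase reporter in which exon 7 inclusion puts luciferase in frame. Cells were plated 10-12 h before compound addition, then incubated 30-36 h at 37C. ONE-Glo luminescence was read; sodium butyrate at 4.5 mM final served as control.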
# Rab9 prom act: qHTS Assay for Rab9 Promoter Activators | Huh7 Rab9 promoter-luciferase reporter, luminescence, 24 h | Potency, µM (top dose mostly 9.22 µM), inactives show at the top dose activation, negative = inhibition, most hits filed as activators | 320,000 tested, 2.8% active | AID 485297, 2010; further: % of control where 0% means no effect; nearly all actives have a fitted effect of over 60% in size
#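 Quantitative HTS format; Huh7 Rab9-luciferase reporter cells (1500/well) receive compound 2 h post-plating, incubate 24 h at 37 °C, then get luciferase reagent for 10 min before luminescence reading.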
# FLuc counter: qHTS profiling assay for firefly luciferase inhibitor/activator using purifed enzyme and Km concentrations of substrates (counterscreen for miR-21 project); Potency, µM (doses to about 57.5 µM), for inactives: top-dose activity change, negative = inhibition, actives largely listed as inhibitors; 360,000 tested, 6.9% active; AID 588342, 2011; Luciferin 4-monooxygenase (Photinus pyralis), P08659; purified FLuc, Km substrates, luminescence inhibition;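 further: plate controls were vehicle for no effect and reference inhibitor for full effect; nearly all actives have a fitted effect of over 55% in size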
# Target sequence (P08659 whole entry, looked up): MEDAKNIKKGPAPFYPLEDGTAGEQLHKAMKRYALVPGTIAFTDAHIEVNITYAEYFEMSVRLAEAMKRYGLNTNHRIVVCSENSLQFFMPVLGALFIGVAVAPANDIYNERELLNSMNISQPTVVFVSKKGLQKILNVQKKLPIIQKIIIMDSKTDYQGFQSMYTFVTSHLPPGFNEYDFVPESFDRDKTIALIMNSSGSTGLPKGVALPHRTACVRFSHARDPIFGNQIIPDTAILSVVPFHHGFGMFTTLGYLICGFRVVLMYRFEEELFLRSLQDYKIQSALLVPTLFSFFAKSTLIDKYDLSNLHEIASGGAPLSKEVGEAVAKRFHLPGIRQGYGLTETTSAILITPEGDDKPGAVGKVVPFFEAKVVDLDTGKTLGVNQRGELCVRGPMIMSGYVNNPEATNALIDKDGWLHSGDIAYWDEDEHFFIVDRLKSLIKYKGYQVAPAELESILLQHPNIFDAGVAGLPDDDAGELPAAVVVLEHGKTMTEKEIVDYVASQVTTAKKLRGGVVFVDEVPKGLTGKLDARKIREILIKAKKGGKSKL
#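 Biochemical qHTS of compounds, final roughly 60 µM downward over six points, against 10 nM purified firefly luciferase using Km concentrations of substrates (10 uM D-luciferin, 10 uM ATP) in Tris acetate pH 7.5 buffer; luminescence output.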
# ELG1 DNA repair: qHTS screen for small molecules that inhibit ELG1-dependent DNA repair in human embryonic kidney (HEK293T) cells expressing luciferase-tagged ELG1; HEK293T ELG1-luciferase reporter, luminescence, 16 h; DNA damage induced by 5-fluorouridine; 330,000 tested, 2.3% active; Potency, µM (series often up to 46.1 µM), without a hit: top-dose activity change, negative = inhibition, usual class: inhibitors; further: on the % scale 0 is the no-effect control and ±100 the full control effect; nearly all actives have a fitted effect of over 55% in size
#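 Reporter activity after DNA damage by 5-fluorouridine is monitored. Compound-treated cells incubate 16 hr at 37 °C, then ONE-Glo is added for 30 min before luminescence reading.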
# NPC1 promoter act: qHTS Assay for NPC1 Promoter Activators | Huh7 NPC1 promoter luciferase reporter, 24 h | Potency, µM (series often up to 9.22 µM), inactives show at the highest dose activation, hits mostly activators | 320,000 tested, 2.4% active | AID 485313, 2010; further: % of control where 0% means no effect; nearly all actives have a fitted effect of over 60% in size
#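 In 1536-well qHTS, Huh7 cells harboring an NPC1 promoter–luciferase construct received compound for 24 h; activation was quantified by luminescence following luciferase reagent addition.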
# An asterisk follows results filed as active; ? = inconclusive; / = no result given; [ ] = another dose, or the depositor's remark. Sampled rows, rich in hits. Any-hit rate of the full collection: about 9.3%. The call rests on the fitted dose curve; in most records, active means well fitted curve in the direction sought with a large enough effect; inconclusive means small, poorly fitted or top-dose-only effect, or another doubt; inactive means no such curve, though single readings can be large; an effect the other way counts as inactive or inconclusive. Potency means the concentration at half of the fitted maximal effect.
SMILES,ELG1 genotox,SMN2 splice enh,Rab9 prom act,FLuc counter,ELG1 DNA repair,NPC1 promoter act
O=c1[nH]c(=S)[nH]c(O)c1N=Nc1ccc2c(c1)OCCO2,?,/,2.5µM*,0.85µM*,?,?
COc1ccc(-c2cc(=Nc3cccc(C(=O)O)c3)c3cc(C)ccc3o2)cc1,5.8µM*,/,?,9.5µM*,?,-1%
Cc1csc(NC(=O)C2CCCN(S(=O)(=O)c3ccc4c(c3)oc(=O)n4C)C2)n1 (stereo not given),0%,-66%,-6%,10%,?,8%
CC/C(=N\Nc1ccccc1)c1c(O)[nH]c(=O)[nH]c1=O,10%,/,-2%,4%,4.1µM*,1%
Cc1cc(C=C2C(=O)NC(=S)NC2=O)c(C)n1-c1ccc2c(c1)OCO2,-4%,19%,-3%,3.4µM*,-21%,3%
Cl/C=C/Cl,/,-4%,/,/,/,/
c1ccc(-c2[nH]c(-c3ccccc3)[n+](CC3CO3)c2-c2ccccc2)cc1 (stereo not given),-8%,-67%,-3%,3%,23µM*,-2%
CC(=O)c1ccc(NC(=O)c2cc(CC(C)C)on2)cc1,18µM*,0%,0%,?,?,5%
O=C(/C=C/c1ccccc1)C1C(=O)c2ccccc2C1=O,15%,10µM*,2.2µM*,0.38µM*,?,4µM*
Cc1ccccc1N1C(=O)/C(=C/c2ccco2)C(=O)NC1=S,-6%,/,1%,24µM*,-4%,-2%
CC(NC1CCCCC1)C(O)C12CC3CC(CC(C3)C1)C2 (stereo not given),-1%,-5%,-3%,0%,-18%,-6%
Cc1cc(Cl)ccc1OCCCC(=O)NCc1cccs1,-7%,-4%,-5%,-20%,-29%,-6%
O=C1NC(=O)N(CCC2=CCCCC2)C(=O)/C1=C/c1ccc(O)cc1,5%,7%,-4%,-5%,?,4%
Cc1cn2c(=O)cc(COC(=O)c3ccccc3F)nc2s1,/,/,/,2.7µM*,/,/
c1ccc(CN2CCc3nc4ccccc4cc3C2)cc1,?,/,?,12µM*,?,?
CN1CCN(C(=O)COc2ccc(-c3nc4ccccc4s3)cc2)CC1,?,4µM*,0.32µM*,0.15µM*,?,0.63µM*
O=C(COc1ccccc1Cl)N1CCCC(N2CCN(c3ccc(F)cc3)CC2)C1 (stereo not given),-14%,/,2%,0%,?,-23%
CC(=O)c1ccc2c(c1)OCO2,1%,-16%,0%,7%,-5%,-1%
Cc1ccc(NC(=O)c2ccc(C)c(S(=O)(=O)N3CCCCC3)c2)nc1,?,/,5%,-21%,?,0%
Cc1ccc(-c2cc(-c3ccccc3)cc(-c3ccccc3)[n+]2-c2ccccc2)cc1,-9%,/,-42%,4%,?,-41%
OC1(c2ccc(F)cc2)CC2CCC(C1)N2Cc1nnnn1C1CCCCC1 (stereo not given),-5%,-12%,0%,9%,?,0%
c1ccc(-c2cc(-c3ccccc3)[n+](-c3ccccc3)c(-c3ccccc3)c2)cc1,-21%,/,-50%,-1%,2.3µM*,-45%
CCOc1ccc(NC(=O)c2c(C)nn(Cc3ccccc3)c2Cl)cc1,?,/,0%,5%,-2%,-2%
COc1cc(CN=C(C)c2c(O)n(C)c(=O)n(C)c2=O)cc(OC)c1,-12%,/,0%,-1%,13µM*,-1%
CCCCNC(=O)Nc1ccc(C(O)(C(=O)OC)C(F)(F)F)cc1 (stereo not given),16%,/,13%,?,?,13%
SMILES,ELG1 genotox,SMN2 splice enh,Rab9 prom act,FLuc counter,ELG1 DNA repair,NPC1 promoter act
CC(n1cc(C[C@H](N)C(=O)O)c2ccccc21)n1cc(C[C@H](N)C(=O)O)c2ccccc21,/,-8%,/,/,/,/
Cc1noc(C(=O)Nc2sc3c(c2C#N)CCC3)c1Cl,2%,-62%,15%,15µM*,6%,27%
CNC(=O)Oc1ccc2c(c1)C(=O)c1ccccc1CO2,15%,-58%,-4%,11µM*,?,2%
CNC(=O)Oc1ccc(C(=O)N2c3ccccc3NC(=O)C2C)cc1 (stereo not given),0%,/,-4%,2%,-4%,-4%
O=c1c2ccccc2nc(/C=C/c2cccnc2)n1Cc1ccccc1,-5%,/,-5%,27µM*,?,-4%
O=C(CCCOc1ccc(Cl)cc1Cl)N1CCC2(CC1)OCCO2,?,22%,5%,?,?,4%
CC1=NN(c2ccccc2)C(=O)C1/C=C1\C(=O)NC(=O)N(c2cc(C)cc(C)c2)C1=O (stereo not given),5%,8%,-5%,9.5µM*,10%,-3%
COc1cc2[nH]c(=O)n(Cc3ccc(C(=O)NC4CCCC4)cc3)c(=O)c2cc1OC,?,-3%,-1%,7%,15%,-1%
Cn1c(NN=O)nc2ccccc21,?,/,-44%,24µM*,?,-13%
COc1ccc(OC)c(N=Cc2c(O)n(Cc3ccccc3)c(=S)[nH]c2=O)c1,-6%,/,0%,1%,-1%,3%
Cc1nn(Cc2ccccc2)c(C)c1C(=O)NCc1ccccc1F,5%,-22%,-3%,-6%,-7%,0%
CC(C)(C)C(=O)c1cn(CC(=O)NCc2ccco2)c2ccccc12,?,14µM*,3.2µM*,?,?,?
COc1ccc(N=Nc2c(O)[nH]c(=S)[nH]c2=O)cc1,?,18µM*,1.8µM*,6µM*,?,1.6µM*
O=C(Nc1ccccc1Cl)OC1CN2CCC1CC2 (stereo not given),2%,/,-2%,-7%,?,-1%
O=C(NCc1ccccc1)c1cccn(Cc2ccccc2)c1=O,-6%,/,-6%,0%,-29%,-1%
